# ± gives the standard deviation of the averaged measurements.
# Tests used:
# Assay in all cases: promoter activity interaction Z-score (Lux/OD deviation from empty-vector control); higher = stronger promoter induction by the compound
# [1] = tested on: E. coli BW25113 acrABp lux reporter
# How it was run: (§1)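 Every compound was given at four 1:2 dilutions, in biological duplicates, to E. coli BW25113 carrying low-copy luxCDABE promoter reporters in wild-type or single-gene deletion backgrounds. Growth in 40 µl LB Lennox in 384-well plates at 37°C was followed by OD600 and luminescence readings every 30 min for 12 h, integrated over 0–8 h for wild type and 1–9 h for deletion strains, with wells below 10% of the median growth value excluded. Scores are Z-transformed residuals of growth-normalised luminescence fitted against a control.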
# [2] = tested on: E. coli BW25113 micFp lux reporter
# How it was run: as §1
# [3] = tested on: E. coli BW25113 ompFp lux reporter
# How it was run: as §1
# [4] = tested on: E. coli BW25113 robp lux reporter
# How it was run: as §1
# [5] = tested on: E. coli BW25113 soxSp lux reporter
# How it was run: as §1
# [6] = tested on: E. coli BW25113 tolCp lux reporter
# How it was run: as §1
# [7] = 28.4 µg/ml, genetic background: wild type
# [8] = 28.4 µg/ml, genetic background: ΔmarA
# [9] = 28.4 µg/ml, genetic background: Δrob
# [10] = 28.4 µg/ml, genetic background: ΔsoxS
# [11] = 56.8 µg/ml, genetic background: wild type
# [12] = 56.8 µg/ml, genetic background: ΔmarA
# [13] = 56.8 µg/ml, genetic background: Δrob
# [14] = 56.8 µg/ml, genetic background: ΔsoxS
# [15] = 113.7 µg/ml, genetic background: wild type
# [16] = 113.7 µg/ml, genetic background: ΔmarA
# [17] = 113.7 µg/ml, genetic background: Δrob
# [18] = 113.7 µg/ml, genetic background: ΔsoxS
# [19] = 227.3 µg/ml, genetic background: wild type
# [20] = 227.3 µg/ml, genetic background: ΔmarA
# [21] = 227.3 µg/ml, genetic background: Δrob
# [22] = 227.3 µg/ml, genetic background: ΔsoxS
structure (smiles),measurement,setting,value
O=c1[nH]c(=O)c2[nH]c(O)nc2[nH]1 [Sodium urate],promoter activity interaction Z-score,[1]; [7],0.0607 ± 0.068
same,promoter activity interaction Z-score,[1]; [8],-0.691 ± 0.25
same,promoter activity interaction Z-score,[1]; [9],0.112 ± 0.14
same,promoter activity interaction Z-score,[1]; [10],-0.119 ± 0.36
same,promoter activity interaction Z-score,[1]; [11],0.0108 ± 0.15
same,promoter activity interaction Z-score,[1]; [12],-1.36 ± 0.16
same,promoter activity interaction Z-score,[1]; [13],0.00464 ± 0.19
same,promoter activity interaction Z-score,[1]; [14],-0.118 ± 0.35
same,promoter activity interaction Z-score,[1]; [15],0.121 ± 0.12
same,promoter activity interaction Z-score,[1]; [16],-1.18 ± 0.34
same,promoter activity interaction Z-score,[1]; [17],-0.0273 ± 0.041
same,promoter activity interaction Z-score,[1]; [18],-0.102 ± 0.19
same,promoter activity interaction Z-score,[1]; [19],0.0857 ± 0.087
same,promoter activity interaction Z-score,[1]; [20],-0.114 ± 0.23
same,promoter activity interaction Z-score,[1]; [21],0.315 ± 0.14
same,promoter activity interaction Z-score,[1]; [22],-0.127 ± 0.56
same,promoter activity interaction Z-score,[2]; [7],0.0581 ± 0.23
same,promoter activity interaction Z-score,[2]; [8],-0.118 ± 0.23
same,promoter activity interaction Z-score,[2]; [9],-0.0289 ± 0.19
same,promoter activity interaction Z-score,[2]; [10],0.0526 ± 0.22
same,promoter activity interaction Z-score,[2]; [11],0.0725 ± 0.02
same,promoter activity interaction Z-score,[2]; [12],-0.0713 ± 0.39
same,promoter activity interaction Z-score,[2]; [13],0.0271 ± 0.23
same,promoter activity interaction Z-score,[2]; [14],0.0688 ± 0.17
same,promoter activity interaction Z-score,[2]; [15],0.114 ± 0.09
same,promoter activity interaction Z-score,[2]; [16],-0.218 ± 0.078
same,promoter activity interaction Z-score,[2]; [17],-0.082 ± 0.13
same,promoter activity interaction Z-score,[2]; [18],0.0891 ± 0.29
same,promoter activity interaction Z-score,[2]; [19],0.0879 ± 0.087
same,promoter activity interaction Z-score,[2]; [20],-0.0859 ± 0.057
same,promoter activity interaction Z-score,[2]; [21],-0.12 ± 0.13
same,promoter activity interaction Z-score,[2]; [22],-0.223 ± 0.39
same,promoter activity interaction Z-score,[3]; [7],-0.0285 ± 0.013
same,promoter activity interaction Z-score,[3]; [8],-0.27 ± 0.27
same,promoter activity interaction Z-score,[3]; [9],-0.245 ± 0.31
same,promoter activity interaction Z-score,[3]; [10],0.0289 ± 0.054
same,promoter activity interaction Z-score,[3]; [11],0.162 ± 0.082
same,promoter activity interaction Z-score,[3]; [12],-0.186 ± 0.1
same,promoter activity interaction Z-score,[3]; [13],-0.168 ± 0.14
same,promoter activity interaction Z-score,[3]; [14],0.253 ± 0.42
same,promoter activity interaction Z-score,[3]; [15],0.31 ± 0.34
same,promoter activity interaction Z-score,[3]; [16],-0.874 ± 0.12
same,promoter activity interaction Z-score,[3]; [17],-0.0944 ± 0.13
same,promoter activity interaction Z-score,[3]; [18],0.241 ± 0.093
same,promoter activity interaction Z-score,[3]; [19],0.726 ± 0.41
same,promoter activity interaction Z-score,[3]; [20],0.504 ± 0.044
same,promoter activity interaction Z-score,[3]; [21],0.739 ± 0.45
same,promoter activity interaction Z-score,[3]; [22],0.654 ± 0.45
same,promoter activity interaction Z-score,[4]; [7],0.189 ± 0.027
same,promoter activity interaction Z-score,[4]; [8],-0.944 ± 0.38
same,promoter activity interaction Z-score,[4]; [9],-0.184 ± 0.64
same,promoter activity interaction Z-score,[4]; [10],0.198 ± 0.34
same,promoter activity interaction Z-score,[4]; [11],0.19 ± 0.1
same,promoter activity interaction Z-score,[4]; [12],-0.157 ± 0.22
same,promoter activity interaction Z-score,[4]; [13],0.189 ± 0.29
same,promoter activity interaction Z-score,[4]; [14],0.0419 ± 0.49
same,promoter activity interaction Z-score,[4]; [15],0.246 ± 0.37
same,promoter activity interaction Z-score,[4]; [16],-1.37 ± 0.15
same,promoter activity interaction Z-score,[4]; [17],-0.253 ± 0.052
same,promoter activity interaction Z-score,[4]; [18],-0.163 ± 0.39
same,promoter activity interaction Z-score,[4]; [19],0.613 ± 0.94
same,promoter activity interaction Z-score,[4]; [20],0.235 ± 0.099
same,promoter activity interaction Z-score,[4]; [21],0.286 ± 0.0035
same,promoter activity interaction Z-score,[4]; [22],1.01 ± 0.33
same,promoter activity interaction Z-score,[5]; [7],0.0961 ± 0.26
same,promoter activity interaction Z-score,[5]; [8],-0.0522 ± 0.15
same,promoter activity interaction Z-score,[5]; [9],0.0395 ± 0.24
same,promoter activity interaction Z-score,[5]; [10],-0.0315 ± 0.002
same,promoter activity interaction Z-score,[5]; [11],-0.0307 ± 0.019
same,promoter activity interaction Z-score,[5]; [12],-0.0796 ± 0.096
same,promoter activity interaction Z-score,[5]; [13],0.0954 ± 0.4
same,promoter activity interaction Z-score,[5]; [14],-0.135 ± 0.051
same,promoter activity interaction Z-score,[5]; [15],0.0999 ± 0.14
same,promoter activity interaction Z-score,[5]; [16],-0.0884 ± 0.18
same,promoter activity interaction Z-score,[5]; [17],-0.00479 ± 0.23
same,promoter activity interaction Z-score,[5]; [18],0.0412 ± 0.16
same,promoter activity interaction Z-score,[5]; [19],-0.0463 ± 0.28
same,promoter activity interaction Z-score,[5]; [20],-0.0252 ± 0.33
same,promoter activity interaction Z-score,[5]; [21],0.122 ± 0.45
same,promoter activity interaction Z-score,[5]; [22],-0.094 ± 0.097
same,promoter activity interaction Z-score,[6]; [7],0.639 ± 0.76
same,promoter activity interaction Z-score,[6]; [8],0.214 ± 0.76
same,promoter activity interaction Z-score,[6]; [9],-0.337 ± 0.13
same,promoter activity interaction Z-score,[6]; [10],0.0334 ± 0.15
same,promoter activity interaction Z-score,[6]; [11],-0.365 ± 0.23
same,promoter activity interaction Z-score,[6]; [12],-0.26 ± 0.17
same,promoter activity interaction Z-score,[6]; [13],0.0782 ± 0.61
same,promoter activity interaction Z-score,[6]; [14],-0.0978 ± 0.24
same,promoter activity interaction Z-score,[6]; [15],-0.0784 ± 0.044
same,promoter activity interaction Z-score,[6]; [16],-0.877 ± 0.12
same,promoter activity interaction Z-score,[6]; [17],-0.397 ± 1.1
same,promoter activity interaction Z-score,[6]; [18],0.132 ± 0.047
same,promoter activity interaction Z-score,[6]; [19],-0.0307 ± 0.037
same,promoter activity interaction Z-score,[6]; [20],-0.7 ± 0.17
same,promoter activity interaction Z-score,[6]; [21],1.21 ± 1.3
same,promoter activity interaction Z-score,[6]; [22],-0.0415 ± 0.19

# From the supplement of paper PMC12282887
